D1 PAM: enhances dopamine response at the human D1 receptor. P21728. HEK293 TREx D1 cells, calcium flux, dopamine EC20 potentiation. potentiation, % at 10 µM. 360,000 compounds, 0.036% hits. AID 504651; in the data active = potentiation above about 30%
Target sequence (P21728 whole entry, looked up): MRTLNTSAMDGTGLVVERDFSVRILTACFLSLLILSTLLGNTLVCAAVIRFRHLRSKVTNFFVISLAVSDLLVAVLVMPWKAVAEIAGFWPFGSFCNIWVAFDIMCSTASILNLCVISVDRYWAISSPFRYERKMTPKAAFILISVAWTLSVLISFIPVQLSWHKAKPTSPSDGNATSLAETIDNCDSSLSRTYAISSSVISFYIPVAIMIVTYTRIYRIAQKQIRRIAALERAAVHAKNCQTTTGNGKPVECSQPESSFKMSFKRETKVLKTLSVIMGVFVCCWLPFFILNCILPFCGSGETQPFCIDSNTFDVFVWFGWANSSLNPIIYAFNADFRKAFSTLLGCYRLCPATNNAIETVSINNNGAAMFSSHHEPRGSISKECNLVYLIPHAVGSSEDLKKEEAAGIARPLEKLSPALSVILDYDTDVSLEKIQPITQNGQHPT
GRP78 ERSR act: inducers of ER stress response in human glioma cells | U87-MG GRP78 promoter luciferase reporter, 16 h | Potency, µM, most hits filed as activators | 420,000 compounds, 0.02% hits | AID 602332; active = well fitted activation curve with a large enough effect; inconclusive = small, poorly fitted or top-dose-only effect; inactive = no such curve, though single readings can be large or run the other way; also: series mostly up to about 76 µM; nearly all actives have a fitted effect of over 35% in size
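Stably transfected U87-MG glioma cells carrying a GRP78-based luciferase sensor; 16 h compound incubation. Luminescence end-point read 10 min after Bright-Glo addition at room temperature.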
D1 agonist: human D1 receptor agonism. HEK293 T-REx D1 cells, calcium flux, agonist mode. 360,000 compounds, 1% hits. activation, % at 2 µM. P21728
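Agonism was scored from calcium flux recorded over 180 s (1 read/s) after pintool compound addition, following a 10-cycle baseline. Cells were inducible force-coupled HEK293 TREx D1, plated overnight at 30 C and loaded with no-wash calcium dye.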
TRHR PAM: allosteric enhancers of human TRH receptor; P34981; TRHR cells, fluo-8 calcium fluorescence, EC20 TRH enhancement; enhancement, % at 2 µM; 360,000 compounds, 0.66% hits; AID 493056; in the data active = enhancement above about 30%
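TRHR-expressing cells loaded with fluo-8 calcium dye were read kinetically (ex 480/em 530) during compound addition, then stimulated with an EC20 of TRH (10 nM final). Enhancement of the Gq-mediated intracellular calcium response was scored.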
TRHR agonist: agonists of human TRH receptor; TRHR cells, calcium flux fluo-8, FDSS agonist mode; P34981; AID 493084; 360,000 compounds, 0.18% hits; activation, % at 2 µM
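In this calcium-flux screen, cells bearing human TRHR are dye-loaded with fluo-8, baselined for 10 cycles, then exposed to library compounds; positive kinetic calcium responses during the agonist phase mark hits, with TRH as control.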
D1 antagonist: antagonists of human D1 dopamine receptor; P21728; HEK293 TREx D1 cells, calcium flux, dopamine EC80; active compounds read low; activity change, negative = inhibition, % at 10 µM; 360,000 compounds, 3.2% hits; in the data active = activity change below about -30%
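Tetracycline-induced HEK293 T-REx cells with force-coupled D1 receptor were loaded with a no-wash calcium dye. Compound was added after a 10 s baseline and read kinetically for 180 s; EC80 dopamine was then added and calcium flux followed another 180 s.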
Hits are given with their value. Only some compounds are listed: those with a hit (about 4% of all), similar ones and a draw of the others. Rule as the data show it, unless noted: active = activation above about 30%; inactive = the rest.

How did COc1ccc(C(=O)NCCNC(=O)c2ccc(OC)cc2)cc1 do in these assays?
GRP78 ERSR act: inactive

Results for Cc1cc(C)cc(-n2c(C)cc(C(=O)CSc3nnnn3C)c2C)c1 ?
D1 PAM: inactive; GRP78 ERSR act: inactive; D1 agonist: 41; TRHR PAM: inactive; TRHR agonist: inactive; D1 antagonist: inactive

What do the screens show for `COc1ccc(COC(=O)N/N=C2/C[C@@H](O)[C@@H](O)[C@@H]3[C@@H]4C(=O)N(Cc5ccc6c(c5)OCO6)C(=O)[C@H]4CC[C@@H]23)cc1`?
GRP78 ERSR act: inactive

Results for Cn1nc(OCC(N)=O)ccc1=O ?
D1 PAM: inactive; GRP78 ERSR act: inactive; D1 agonist: inactive; TRHR PAM: inactive; TRHR agonist: inactive; D1 antagonist: -51

What do the screens show for `CC(C)C(NC(=O)OC(C)(C)C)C(=O)NC(CCC(=O)OCc1ccccc1)C(N)=O` (stereo unspecified)?
D1 PAM: inactive; GRP78 ERSR act: inactive; D1 agonist: inactive; TRHR PAM: inactive; TRHR agonist: inactive; D1 antagonist: inactive

What do the screens show for `OCC1OC(OC2C(CO)OC(OC3C(CO)OC(O)C(O)C3O)C(O)C2O)C(O)C(O)C1O` (stereo unspecified)?
GRP78 ERSR act: inactive

Results for CN1CCN(S(=O)(=O)c2cccc(C(=O)N(C)Cc3cccs3)c2)CC1 ?
GRP78 ERSR act: inactive; D1 agonist: inactive; TRHR PAM: inactive; TRHR agonist: inactive; D1 antagonist: -46

Results for COC(=O)c1cc2c(C)c(C)c3ccccn3c-2c1C(=O)OC ?
D1 PAM: inactive; GRP78 ERSR act: inactive; D1 agonist: inactive; TRHR PAM: inactive; TRHR agonist: inactive; D1 antagonist: inactive

Results for CCN(CC)S(=O)(=O)c1cccc(NC(=O)COC(=O)c2cccs2)c1 ?
D1 PAM: inactive; GRP78 ERSR act: inactive; D1 agonist: inactive; TRHR PAM: inactive; TRHR agonist: inactive; D1 antagonist: inactive

How did c1ccc(C2(CN3CCNC[C@H]3Cc3cccc4ccccc34)CC2)cc1 do in these assays?
D1 PAM: inactive; GRP78 ERSR act: inactive; D1 agonist: 76.5; TRHR PAM: inactive; TRHR agonist: inactive; D1 antagonist: -55.5

Results for COc1ccc2cc3cc(C(=O)N4CCN(c5ccc(C(C)=O)cc5)CC4)sc3nc2c1Cl ?
D1 PAM: inactive; GRP78 ERSR act: inactive; D1 agonist: inactive; TRHR PAM: inactive; TRHR agonist: inactive; D1 antagonist: inactive

What do the screens show for `CCc1nc2ccc(C(=O)NCc3ccc(SC)cc3)cc2nc1CC`?
D1 PAM: inactive; GRP78 ERSR act: inactive; D1 agonist: inactive; TRHR PAM: inactive; TRHR agonist: inactive; D1 antagonist: inactive

How did COc1ccccc1NC(=O)c1ccc2oc(=O)c(S(=O)(=O)c3ccccc3)cc2c1 do in these assays?
D1 PAM: inactive; GRP78 ERSR act: inactive; D1 agonist: inactive; TRHR PAM: inactive; TRHR agonist: inactive; D1 antagonist: -56

How did NC(=O)C1CC(=O)N(c2ccc(OCc3ccc(Cl)cc3)cc2)C1 (stereo unspecified) do in these assays?
D1 PAM: inactive; GRP78 ERSR act: inactive; D1 agonist: inactive; TRHR PAM: inactive; TRHR agonist: inactive; D1 antagonist: -39

What do the screens show for `CCN1CCN(c2ccc(NC(=O)c3ccccc3F)cc2Cl)CC1`?
D1 PAM: inactive; GRP78 ERSR act: inactive; D1 agonist: inactive; TRHR PAM: inactive; TRHR agonist: inactive; D1 antagonist: inactive

Results for Cc1ccc(NC(=S)NCCSc2ccc(Cl)cc2)cc1 ?
D1 PAM: inactive; GRP78 ERSR act: inactive; D1 agonist: inactive; TRHR PAM: inactive; TRHR agonist: inactive; D1 antagonist: -37

What do the screens show for `Cc1ccc(S(=O)(=O)N(C)Cc2nc(-c3ccc(Br)cc3)no2)cc1`?
D1 PAM: inactive; GRP78 ERSR act: inactive; D1 agonist: inactive; TRHR PAM: inactive; TRHR agonist: inactive; D1 antagonist: -36

What do the screens show for `O=C(NC1CCCCC1)C(c1ccc(F)cc1)N(Cc1ccco1)C(=O)c1ccccn1` (stereo unspecified)?
D1 PAM: inactive; GRP78 ERSR act: inactive; D1 agonist: inactive; TRHR PAM: inactive; TRHR agonist: inactive; D1 antagonist: inactive

Screens: PubChem BioAssay, National Center for Advancing Translational Sciences (NCATS)
